TbPYK inhibitor: T. brucei pyruvate kinase inhibition | Potency, µM (doses to about 76.8 µM), usual class: inhibitors | actives 0.12% (n = 410,000) | Q57TT1 | AID 624173 | TbPYK enzyme, Kinase-Glo Plus ATP luminescence, 45 min; note: nearly all actives have a fitted effect of over 50% in size
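TbPYK + substrate in 50 mM TEA pH 7.2, 100 mM KCl, 10 mM MgCl2, 0.05% BSA, 0.01% Tween-20; cpd pinned; ADP 130 uM final; 45 min RT; Kinase-Glo Plus 10 min; luminescence endpoint.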
FBPA Giardia inh: Giardia lamblia aldolase inhibition. Potency, µM (doses to about 59.6 µM), hits mostly inhibitors. purified Giardia FBPA. actives 0.71% (n = 290,000); note: nearly all actives have a fitted effect of over 55% in size
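Giardia FBPA (40 nM reagent) was preincubated 10 min at RT with compound (up to 57.5 uM final), then substrate plus GAPDH/TPI/NAD/arsenate coupling system with diaphorase/resazurin was added; resorufin fluorescence (525/598 nm) was read after 20 min.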
RE007 growth inh: less growth of the S. pombe RE007 Vpr strain. S. pombe RE007 Vpr strain, BacTiter-Glo ATP luminescence, 24 h. actives 0.21% (n = 360,000). Potency, µM (series often up to 92.2 µM), usual class: inhibitors. AID 651644; active = well fitted falling curve with a large enough effect; inconclusive = small, poorly fitted or top-dose-only effect; inactive = no such curve, though single readings can be large or run the other way; note: nearly all actives have a fitted effect of over 50% in size
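Fission yeast RE007 carrying one integrated HIV-1 vpr copy, seeded at OD 0.01 in PMG+AL medium with 23 nL pinned compound. Grown 24 h at 30 degrees; viability read by BacTiter-Glo luminescence after 5 min.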
Sm TGR inh: S. mansoni TGR enzyme inhibition. purified TGR, DTNB reduction, TNB absorbance 405 nm. Potency, µM (highest dose often 114 µM), actives largely listed as inhibitors. actives 3% (n = 360,000). Q962Y6; note: nearly all actives have a fitted effect of over 60% in size
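First, TGR (20 nM dispensed) and NADPH were mixed with compound. Second, a 15 min room-temperature incubation followed. Third, further NADPH and then DTNB were added to start the reaction. Finally, TNB absorbance was monitored kinetically.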
LmPK inh: LmPK (Leishmania mexicana) enzyme inhibition. actives 0.37% (n = 290,000). Potency, µM (doses to about 57.5 µM), hits mostly inhibitors. purified LmPK, Kinase-Glo ATP luminescence, 1 h. Q27686
Target sequence (Q27686 whole entry, looked up): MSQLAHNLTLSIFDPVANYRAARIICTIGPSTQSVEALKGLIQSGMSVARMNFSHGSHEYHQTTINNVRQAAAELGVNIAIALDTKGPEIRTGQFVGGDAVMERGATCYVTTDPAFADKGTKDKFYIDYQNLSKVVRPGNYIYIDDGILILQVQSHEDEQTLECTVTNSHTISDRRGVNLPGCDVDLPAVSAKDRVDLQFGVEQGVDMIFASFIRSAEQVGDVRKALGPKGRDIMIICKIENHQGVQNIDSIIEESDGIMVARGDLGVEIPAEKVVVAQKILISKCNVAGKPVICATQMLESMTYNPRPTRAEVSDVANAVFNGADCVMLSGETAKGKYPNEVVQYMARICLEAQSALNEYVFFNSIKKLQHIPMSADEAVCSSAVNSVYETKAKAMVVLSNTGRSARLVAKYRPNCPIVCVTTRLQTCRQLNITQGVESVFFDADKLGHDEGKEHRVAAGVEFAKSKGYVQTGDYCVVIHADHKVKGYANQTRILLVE
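Screened at intermediate enzyme activity to detect both inhibitors and activators: LmPK at 0.1 nM, with a 0.5 nM enzyme column as activation reference. PEP 0.5 mM, ADP 0.1 mM; ATP detected by luminescence after 1 h.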
Each line names hits and unclear results; the compound was inactive in the other large screens; ! = not confirmed by another sample. Shown are actives, neighbours in structure and some others; about 3.3% of the full set was active somewhere. Unless noted, calls come from the whole dose curve; as a rule, active = well fitted curve in the direction sought with a large enough effect; inconclusive = small, poorly fitted or top-dose-only effect, or another doubt; inactive = no such curve, though single readings can be large; an effect the other way counts as inactive or inconclusive.

Oc1c(Br)cc(Br)cc1/C=N/c1nccs1	RE007 growth inh inconclusive, Sm TGR inh 4µM (no result: FBPA Giardia inh, LmPK inh)
Cc1ccc(S(=O)(=O)Cc2ccc(C(=O)NCc3ccc4c(c3)OCO4)o2)cc1	Sm TGR inh 25µM
O=C(CCl)NCc1c(Cl)cccc1-n1cccc1	Sm TGR inh 32µM
O=C1NC(=O)N(c2ccc(Cl)cc2)C(=O)/C1=C/c1ccc2c(c1)CCN2Cc1ccccc1Cl	none (no result: FBPA Giardia inh, Sm TGR inh, LmPK inh)
COc1cccc(-n2c(=O)c3c4c(sc3n(Cc3ccc(C)cc3)c2=O)CCCC4)c1	none (no result: FBPA Giardia inh, RE007 growth inh, LmPK inh)
CC(=O)c1sc(NC(=O)C2(F)C(F)(F)C(F)(F)C(F)(F)C(F)(F)C2(F)F)nc1C	Sm TGR inh 50µM
COc1cc(NS(=O)(=O)c2cccc([N+](=O)[O-])c2)c2ncccc2c1	FBPA Giardia inh 16µM (no result: TbPYK inhibitor, RE007 growth inh, Sm TGR inh, LmPK inh)
Cc1cccc(NC(=S)Nc2ccc(N3CCOCC3)cc2)c1C	none
CC(=O)c1sc(NC(=O)c2ccc(Cn3cc(Br)cn3)o2)nc1C	FBPA Giardia inh inconclusive, Sm TGR inh 50µM
C/C(=N\Nc1ccc(S(N)(=O)=O)cc1[N+](=O)[O-])c1ccccc1O	none
Cn1c(CN2CCCCC2)nc2cc(NC(=O)c3cccc(Br)c3)ccc21	none
CC1CCCCC1NC(=O)NC(=O)COC(=O)c1nccnc1N (stereo unspecified)	none (no result: FBPA Giardia inh, Sm TGR inh, LmPK inh)
O=C(NCc1ccco1)c1scc2c1OCCO2	Sm TGR inh 35.5µM
COC(=O)[C@H](COC(C)(C)C)NC(=O)O[C@@H]1C(=O)c2cc(OC)ccc2O[C@H]1c1ccc(OC)c(Br)c1	none (no result: TbPYK inhibitor, RE007 growth inh, Sm TGR inh, LmPK inh)
CCOC(=O)/C(=C/c1ccc(OC(=O)c2ccccc2)cc1)C(C)=O	RE007 growth inh 28.2µM, Sm TGR inh inconclusive
CN(C(=O)c1ccncc1)c1nnc(-c2ccccn2)s1	none
CSCCCNC(=O)c1ccc(OC2CCN(C(=O)c3cccnc3)CC2)cc1	none
CN(C)/N=C/C=C1\CCC/C(=C\c2ccc(F)c(F)c2)C1=O	Sm TGR inh 16µM
Oc1ccc2ccccc2c1C=NC12CN3CCN(CN(C3)C1)C2	FBPA Giardia inh 14µM, Sm TGR inh 45µM
CCC(C)c1ccc(-n2c(=O)c3ccccc3n3c(=S)[nH]nc23)cc1 (stereo unspecified)	none
CCOC(=O)C(NC(=O)CC(C)C)(Nc1sc(C)c(CC)c1C#N)C(F)(F)F (stereo unspecified)	none
CC(c1ccncn1)N(C)Cc1nc(-c2ccc(C(F)(F)F)cc2)no1 (stereo unspecified)	none
COCCNC(=O)c1ccc(CS(=O)(=O)c2ccc(C)cc2)o1	Sm TGR inh 35µM
CCOC(=O)c1c(-c2ccco2)csc1NC(=O)COC(=O)c1cnc(C)cn1	Sm TGR inh 28µM (no result: FBPA Giardia inh, LmPK inh)
O=S(=O)(c1ccc(=S)[nH]c1)N1CCCCCC1	none (no result: FBPA Giardia inh, LmPK inh)
CCOc1cccc(N(C(=O)CCC(=O)Nc2cc(C)on2)C(C(=O)NC(C)(C)C)c2ccc(OC)cc2)c1 (stereo unspecified)	none (no result: FBPA Giardia inh)
Cc1cc(C(=O)CS(=O)(=O)c2ccccc2)cc(C)c1O	Sm TGR inh 22µM
CC(=O)Nc1c(I)c(C(=O)N[C@H]2C(O)O[C@H](CO)[C@@H](O)[C@@H]2O)c(I)c(N(C)C(C)=O)c1I (stereo partly specified)	none (no result: FBPA Giardia inh, LmPK inh)
Cc1cccc(N2CCN(C(=O)c3noc4c3COc3ccc(C)cc3-4)CC2C)c1 (stereo unspecified)	Sm TGR inh 5.6µM!
CSc1nc(O)c(C(c2ccc(OC(C)C)cc2)c2c(O)nc(SC)[nH]c2=O)c(=O)[nH]1	none (no result: FBPA Giardia inh, Sm TGR inh, LmPK inh)
O=C1CSC(=S)N1/N=C/c1cccc(C(F)(F)F)c1	RE007 growth inh inconclusive
Cc1ccccc1N1C(=O)C2ON(c3ccccc3)C(c3ccco3)C2C1=O (stereo unspecified)	Sm TGR inh 50µM
CC(=O)c1ccc(S(=O)(=O)N2Cc3ccccc3CC2C(=O)O)cc1 (stereo unspecified)	Sm TGR inh 11.2µM
O=C(NC1CCCCC1)C(c1ccncc1)N(Cc1ccc2c(c1)OCO2)C(=O)C(F)(F)F (stereo unspecified)	FBPA Giardia inh inconclusive, Sm TGR inh 45µM
O=C(Cn1nnc(-c2ccc(F)cc2)n1)OCC(=O)c1ccccc1	Sm TGR inh 10µM
COc1ccc(N2CCCC2)c(NC(=O)c2ccc(Br)o2)c1	Sm TGR inh 45µM
CN1CCN(Cc2c(O)ccc3c(-c4ccccc4)cc(=O)oc23)CC1	Sm TGR inh 32µM
CCc1nc2ccc(C(=O)NCCCn3ccnc3)cn2c1N(CC)Cc1cccc(Br)c1	none (no result: FBPA Giardia inh, Sm TGR inh, LmPK inh)

Compound activity: PubChem BioAssay, National Center for Advancing Translational Sciences (NCATS)
